According to PubChem BioAssay AID1159580 (chemical genetic matrix, 2015):
In all, about 5,500 compounds went through this assay and about 2,000 (36%) were called active. Roughly 18% stayed inconclusive and do not appear here. No stated cut-off is given here; in the data, active means normalized growth mostly below about 0.91 (no sharp cut-off); inconclusive means no clear call, values can overlap the other calls; inactive means mostly above about 0.92. The list shows a part of the results.

Test: chemical genetic growth profiling, strain panel (AID 1159580);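 further: tested at 20 µM; growth read once vehicle control cultures reached saturation at 30 °C; 1 = growth at the plate median or of vehicle wells; lower values mean less growth of the strain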
Conditions: growth OD

Measured: normalized growth

Cc1cccc(CN2CCN(C(c3ccccc3)c3ccc(Cl)cc3)CC2)c1 (stereo not drawn)
inactive: S. cerevisiae deletion strains, locus YKL009W, strain mrt4, active compounds read low 0.971 | S. cerevisiae deletion strains, locus YKL068W, active compounds read low 0.992 | S. cerevisiae deletion strains, locus YKL085W, strain MDH1 (second series), active compounds read low 0.978 | S. cerevisiae deletion strains, locus YKL085W, strain MDH1, active compounds read low 0.978 | S. cerevisiae deletion strains, locus YKR026C, strain gcn3, active compounds read low 0.969 | S. cerevisiae deletion strains, locus YKR091W, strain srl3, active compounds read low 0.964 | S. cerevisiae deletion strains, locus YLR039C, strain RIC1, active compounds read low 1.31 | S. cerevisiae deletion strains, locus YLR102C, strain apc9, active compounds read low 0.99 | S. cerevisiae deletion strains, locus YLR113W, strain HOG1, active compounds read low 0.912 | S. cerevisiae deletion strains, locus YLR262C, strain YPT6 (second series), active compounds read low 0.905 | S. cerevisiae deletion strains, locus YLR262C, strain YPT6, active compounds read low 1.06 | S. cerevisiae deletion strains, locus YLR268W, strain sec22, active compounds read low 0.895 | S. cerevisiae deletion strains, locus YLR342W, strain FKS1 (second series), active compounds read low 0.791 | S. cerevisiae deletion strains, locus YLR342W, strain FKS1, active compounds read low 0.929 | S. cerevisiae deletion strains, locus YLR357W, strain rsc2, active compounds read low 0.908 | S. cerevisiae deletion strains, locus YLR371W, strain rom2, active compounds read low 0.964 | S. cerevisiae deletion strains, locus YLR384C, strain iki3, active compounds read low 0.992 | S. cerevisiae deletion strains, locus YML124C, strain tub3, active compounds read low 0.977 | S. cerevisiae deletion strains, locus YMR078C, strain ctf18, active compounds read low 0.986 | S. cerevisiae deletion strains, locus YMR307W, strain GAS1, active compounds read low 0.611 | S. cerevisiae deletion strains, locus YNL183C, strain NPR1, active compounds read low 0.947 | S. cerevisiae deletion strains, locus YNL250W, strain rad50, active compounds read low 0.983 | S. cerevisiae deletion strains, locus YNL271C, strain bni1, active compounds read low 0.988 | S. cerevisiae deletion strains, locus YNL298W, strain CLA4, active compounds read low 0.988 | S. cerevisiae deletion strains, locus YNL307C, strain MCK1, active compounds read low 0.96 | S. cerevisiae deletion strains, locus YNL322C, strain KRE1, active compounds read low 0.972 | S. cerevisiae deletion strains, locus YNR049C, strain mso1, active compounds read low 0.983 | S. cerevisiae deletion strains, locus YOL012C, strain htz1 0.942 | S. cerevisiae deletion strains, locus YOR061W, strain CKA2, active compounds read low 0.916 | S. cerevisiae deletion strains, locus YOR069W, strain VPS5, active compounds read low 0.955 | S. cerevisiae deletion strains, locus YOR080W, strain dia2, active compounds read low 0.937 | S. cerevisiae deletion strains, locus YOR136W, strain idh2, active compounds read low 0.937 | S. cerevisiae deletion strains, locus YOR144C, strain elg1, active compounds read low 0.973 | S. cerevisiae deletion strains, locus YOR231W, strain MKK1, active compounds read low 0.887 | S. cerevisiae deletion strains, locus YOR316C, strain cot1, active compounds read low 0.98 | S. cerevisiae deletion strains, locus YPL241C, strain CIN2, active compounds read low 0.956 | S. cerevisiae deletion strains, locus YPL256C, strain CLN2, active compounds read low 0.94 | S. cerevisiae deletion strains, locus YPR119W, strain clb2, active compounds read low 0.996 | S. cerevisiae deletion strains, locus YPR141C, strain kar3, active compounds read low 0.989
active: S. cerevisiae deletion strains, locus YJR075W, strain HOC1, active compounds read low 0.794 | S. cerevisiae deletion strains, locus YKL160W, strain elf1, active compounds read low 0.75 | S. cerevisiae deletion strains, locus YKR001C, strain vps1, active compounds read low 0.47 | S. cerevisiae deletion strains, locus YLL001W, strain dnm1, active compounds read low 0.81 | S. cerevisiae deletion strains, locus YLL026W, active compounds read low 0.8 | S. cerevisiae deletion strains, locus YLL041C, strain sdh2, active compounds read low 0.926 | S. cerevisiae deletion strains, locus YLR027C, strain aat2, active compounds read low 0.744 | S. cerevisiae deletion strains, locus YLR058C, strain SHM2, active compounds read low 0.766 | S. cerevisiae deletion strains, locus YLR221C, strain rsa3, active compounds read low 0.601 | S. cerevisiae deletion strains, locus YLR258W, strain gsy2, active compounds read low 0.721 | S. cerevisiae deletion strains, locus YLR320W, strain mms22, active compounds read low 0.713 | S. cerevisiae deletion strains, locus YLR330W, strain CHS5, active compounds read low 0.743 | S. cerevisiae deletion strains, locus YLR370C, strain arc18, active compounds read low 0.853 | S. cerevisiae deletion strains, locus YLR418C, strain cdc73, active compounds read low 0.365 | S. cerevisiae deletion strains, locus YML016C, strain PPZ1, active compounds read low 0.887 | S. cerevisiae deletion strains, locus YML032C, strain rad52, active compounds read low 0.831 | S. cerevisiae deletion strains, locus YML120C, strain ndi1, active compounds read low 0.616 | S. cerevisiae deletion strains, locus YMR058W, strain fet3, active compounds read low 0.873 | S. cerevisiae deletion strains, locus YMR125W, strain sto1, active compounds read low 0.854 | S. cerevisiae deletion strains, locus YMR129W, active compounds read low 0.876 | S. cerevisiae deletion strains, locus YMR205C, strain PFK2, active compounds read low 0.802 | S. cerevisiae deletion strains, locus YMR223W, strain ubp8, active compounds read low 0.809 | S. cerevisiae deletion strains, locus YMR231W, strain pep5, active compounds read low 0.526 | S. cerevisiae deletion strains, locus YMR263W, strain SAP30, active compounds read low 0.754 | S. cerevisiae deletion strains, locus YNL067W, strain RPL9B, active compounds read low 0.789 | S. cerevisiae deletion strains, locus YNL071W, strain lat1, active compounds read low 0.801 | S. cerevisiae deletion strains, locus YNL209W, strain ssb2, active compounds read low 0.54 | S. cerevisiae deletion strains, locus YNL233W, strain BNI4, active compounds read low 0.692 | S. cerevisiae deletion strains, locus YNL248C, strain rpa49, active compounds read low 0.806 | S. cerevisiae deletion strains, locus YNL322C, strain KRE1 (second series), active compounds read low 0.685 | S. cerevisiae deletion strains, locus YNR052C, strain pop2, active compounds read low 0.724 | S. cerevisiae deletion strains, locus YOL147C, strain pex11, active compounds read low 0.913 | S. cerevisiae deletion strains, locus YOR001W, strain rrp6, active compounds read low 0.802 | S. cerevisiae deletion strains, locus YOR070C, strain gyp1, active compounds read low 0.735 | S. cerevisiae deletion strains, locus YOR083W, strain WHI5, active compounds read low 0.689 | S. cerevisiae deletion strains, locus YOR106W, strain vam3, active compounds read low 0.549 | S. cerevisiae deletion strains, locus YOR184W, strain ser1, active compounds read low 0.833 | S. cerevisiae deletion strains, locus YOR265W, strain rbl2, active compounds read low 0.774 | S. cerevisiae deletion strains, locus YOR270C, strain vph1, active compounds read low 0.524 | S. cerevisiae deletion strains, locus YOR290C, strain snf2, active compounds read low 0.764 | S. cerevisiae deletion strains, locus YPL051W, strain arl3, active compounds read low 0.496 | S. cerevisiae deletion strains, locus YPL055C, strain LGE1, active compounds read low 0.439 | S. cerevisiae deletion strains, locus YPL078C, strain atp4, active compounds read low 0.887 | S. cerevisiae deletion strains, locus YPL106C, strain sse1, active compounds read low 0.828 | S. cerevisiae deletion strains, locus YPL240C, strain hsp82, active compounds read low 0.808 | S. cerevisiae deletion strains, locus YPR163C, strain tif3, active compounds read low 0.721 | S. cerevisiae deletion strains, locus YPR167C, strain met16, active compounds read low 0.884 | S. cerevisiae deletion strains, strain wtn01, active compounds read low 0.761 | S. cerevisiae strains, strain wild type, active compounds read low 0.812
